The source of these data is ChEMBL document CHEMBL5724796, “Tm Shift (DSF) assay results for EUbOPEN Chemogenomics Library” (2024).

What all share (settings): Compound concentration 20.0 uM
In assay [1] the target is Tyrosine-protein kinase ABL1 (Homo sapiens) (UniProt P00519).
The target of assay [2] is Bromodomain-containing protein 4 (Homo sapiens) (UniProt O60885).
Assay [3] concerns the target Cyclin-dependent kinase 2 (Homo sapiens) (UniProt P24941).
Assay [4] has as its target Casein kinase I isoform delta (Homo sapiens) (UniProt P48730).
In assay [5] the target is Glycogen synthase kinase-3 beta (Homo sapiens) (UniProt P49841).
Sequence of Glycogen synthase kinase-3 beta (Homo sapiens) (P49841 whole entry, looked up): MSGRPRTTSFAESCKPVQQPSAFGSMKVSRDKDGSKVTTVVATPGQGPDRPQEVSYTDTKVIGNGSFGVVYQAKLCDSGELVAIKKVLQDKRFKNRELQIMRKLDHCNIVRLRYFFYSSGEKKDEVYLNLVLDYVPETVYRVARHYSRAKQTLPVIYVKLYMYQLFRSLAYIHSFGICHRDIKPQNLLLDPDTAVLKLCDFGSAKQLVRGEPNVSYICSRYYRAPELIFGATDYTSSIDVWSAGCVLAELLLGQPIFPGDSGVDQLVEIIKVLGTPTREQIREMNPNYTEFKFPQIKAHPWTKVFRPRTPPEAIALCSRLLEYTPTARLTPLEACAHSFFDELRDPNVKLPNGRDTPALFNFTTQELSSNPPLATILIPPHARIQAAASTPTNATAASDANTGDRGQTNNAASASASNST
In assay [6] the target is Mitogen-activated protein kinase 1 (Homo sapiens) (UniProt P28482).
Sequence of Mitogen-activated protein kinase 1 (Homo sapiens) (P28482 whole entry): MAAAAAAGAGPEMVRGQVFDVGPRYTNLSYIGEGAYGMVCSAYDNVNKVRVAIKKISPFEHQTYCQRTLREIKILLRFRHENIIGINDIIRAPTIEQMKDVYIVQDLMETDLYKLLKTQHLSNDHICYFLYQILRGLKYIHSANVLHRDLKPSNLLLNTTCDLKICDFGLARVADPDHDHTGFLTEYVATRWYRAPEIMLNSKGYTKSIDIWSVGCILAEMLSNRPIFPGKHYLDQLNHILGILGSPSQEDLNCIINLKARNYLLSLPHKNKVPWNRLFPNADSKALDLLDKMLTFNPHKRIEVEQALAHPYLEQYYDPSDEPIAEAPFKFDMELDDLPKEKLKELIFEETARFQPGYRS
The target in assay [7] is T1, Aurora kinase A (Homo sapiens) (UniProt O14965).
T1 sequence (whole entry): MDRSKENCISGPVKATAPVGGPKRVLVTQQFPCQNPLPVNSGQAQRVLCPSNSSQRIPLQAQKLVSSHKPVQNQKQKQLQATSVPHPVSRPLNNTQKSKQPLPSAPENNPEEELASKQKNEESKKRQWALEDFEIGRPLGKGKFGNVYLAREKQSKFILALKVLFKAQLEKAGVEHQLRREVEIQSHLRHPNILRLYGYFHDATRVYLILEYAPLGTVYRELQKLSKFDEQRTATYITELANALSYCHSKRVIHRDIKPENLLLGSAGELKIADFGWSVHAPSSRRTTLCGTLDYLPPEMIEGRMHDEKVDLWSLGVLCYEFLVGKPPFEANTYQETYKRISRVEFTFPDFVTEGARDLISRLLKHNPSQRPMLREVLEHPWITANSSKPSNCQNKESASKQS

Assay [8] has as its target T2, Transcription intermediary factor 1-alpha (Homo sapiens) (UniProt O15164).
T2 sequence (whole entry): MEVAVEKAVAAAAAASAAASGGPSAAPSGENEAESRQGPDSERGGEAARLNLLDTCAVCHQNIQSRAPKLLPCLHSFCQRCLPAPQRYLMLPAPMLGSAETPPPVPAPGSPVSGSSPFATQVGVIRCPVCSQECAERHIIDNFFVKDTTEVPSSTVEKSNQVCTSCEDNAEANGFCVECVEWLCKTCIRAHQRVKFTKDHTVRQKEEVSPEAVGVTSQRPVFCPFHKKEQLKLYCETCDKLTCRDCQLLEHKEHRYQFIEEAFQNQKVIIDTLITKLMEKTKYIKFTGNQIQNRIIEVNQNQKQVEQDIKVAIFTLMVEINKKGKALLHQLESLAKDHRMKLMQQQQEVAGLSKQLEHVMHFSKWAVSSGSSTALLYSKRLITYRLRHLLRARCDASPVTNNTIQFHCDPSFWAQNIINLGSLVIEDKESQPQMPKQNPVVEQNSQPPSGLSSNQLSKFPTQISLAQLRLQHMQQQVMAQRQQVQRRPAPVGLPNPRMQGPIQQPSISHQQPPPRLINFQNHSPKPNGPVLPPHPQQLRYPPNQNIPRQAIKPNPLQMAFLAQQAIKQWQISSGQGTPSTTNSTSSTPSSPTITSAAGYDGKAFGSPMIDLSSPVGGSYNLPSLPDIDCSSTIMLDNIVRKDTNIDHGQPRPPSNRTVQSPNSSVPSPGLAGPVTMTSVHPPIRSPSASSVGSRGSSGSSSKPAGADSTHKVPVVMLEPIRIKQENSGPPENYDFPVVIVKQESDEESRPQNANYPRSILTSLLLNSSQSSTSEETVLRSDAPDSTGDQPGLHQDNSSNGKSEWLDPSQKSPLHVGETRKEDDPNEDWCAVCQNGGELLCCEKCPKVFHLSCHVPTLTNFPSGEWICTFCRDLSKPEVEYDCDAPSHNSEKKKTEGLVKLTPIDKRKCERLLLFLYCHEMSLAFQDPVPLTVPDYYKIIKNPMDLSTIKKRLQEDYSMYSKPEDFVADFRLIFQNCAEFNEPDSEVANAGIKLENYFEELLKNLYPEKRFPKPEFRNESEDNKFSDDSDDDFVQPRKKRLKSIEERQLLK

Sequence of Casein kinase I isoform delta (Homo sapiens) (P48730 whole entry, looked up, canonical isoform): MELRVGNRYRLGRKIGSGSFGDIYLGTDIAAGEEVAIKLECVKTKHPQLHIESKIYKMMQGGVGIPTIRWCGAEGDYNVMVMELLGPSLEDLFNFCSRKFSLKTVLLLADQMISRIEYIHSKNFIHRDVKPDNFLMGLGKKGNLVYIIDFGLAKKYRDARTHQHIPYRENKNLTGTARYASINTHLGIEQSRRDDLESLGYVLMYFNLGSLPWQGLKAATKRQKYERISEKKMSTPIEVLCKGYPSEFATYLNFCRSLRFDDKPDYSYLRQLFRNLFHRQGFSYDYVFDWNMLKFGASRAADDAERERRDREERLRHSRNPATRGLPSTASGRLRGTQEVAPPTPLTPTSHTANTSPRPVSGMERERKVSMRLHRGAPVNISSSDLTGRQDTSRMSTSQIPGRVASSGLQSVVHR
Sequence of Tyrosine-protein kinase ABL1 (Homo sapiens) (P00519 whole entry): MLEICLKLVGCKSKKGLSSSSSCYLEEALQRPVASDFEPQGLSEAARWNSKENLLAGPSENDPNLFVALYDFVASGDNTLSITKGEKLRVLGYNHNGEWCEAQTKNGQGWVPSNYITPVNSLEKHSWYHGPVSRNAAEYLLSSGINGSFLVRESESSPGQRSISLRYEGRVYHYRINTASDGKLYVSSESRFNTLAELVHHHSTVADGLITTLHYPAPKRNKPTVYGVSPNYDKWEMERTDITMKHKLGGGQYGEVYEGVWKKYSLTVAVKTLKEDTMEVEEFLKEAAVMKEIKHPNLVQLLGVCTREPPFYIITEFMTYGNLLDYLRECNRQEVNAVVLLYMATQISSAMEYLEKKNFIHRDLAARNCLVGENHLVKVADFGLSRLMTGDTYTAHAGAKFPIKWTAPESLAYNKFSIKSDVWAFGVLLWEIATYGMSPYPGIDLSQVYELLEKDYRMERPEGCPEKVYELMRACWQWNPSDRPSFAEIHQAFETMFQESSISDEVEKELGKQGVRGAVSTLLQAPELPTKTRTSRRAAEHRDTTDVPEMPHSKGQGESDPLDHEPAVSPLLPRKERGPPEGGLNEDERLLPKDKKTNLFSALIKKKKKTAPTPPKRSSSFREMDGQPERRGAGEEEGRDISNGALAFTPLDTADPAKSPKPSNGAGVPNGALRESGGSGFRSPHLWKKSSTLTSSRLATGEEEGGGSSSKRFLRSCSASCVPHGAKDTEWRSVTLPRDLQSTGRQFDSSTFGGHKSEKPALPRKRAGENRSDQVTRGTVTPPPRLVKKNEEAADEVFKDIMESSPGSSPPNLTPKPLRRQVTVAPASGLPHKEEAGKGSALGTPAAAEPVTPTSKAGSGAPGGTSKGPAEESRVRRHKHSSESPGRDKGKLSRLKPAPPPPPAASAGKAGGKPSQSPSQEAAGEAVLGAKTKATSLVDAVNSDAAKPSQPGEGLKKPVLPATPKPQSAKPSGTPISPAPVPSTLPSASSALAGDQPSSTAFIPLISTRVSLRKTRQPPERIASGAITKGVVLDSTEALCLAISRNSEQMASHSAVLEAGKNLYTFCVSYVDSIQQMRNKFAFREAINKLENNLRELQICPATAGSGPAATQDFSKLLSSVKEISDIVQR

Turning to `Cc1ccc(F)c2cc(C(=O)N[C@@H]3CCC[C@H](N4CC[C@H](N(C)S(C)(=O)=O)C4)C3)[nH]c12`, the ΔTm in assay [1] is 0.55 °C; in assay [2], -1.2 °C; in assay [3], 0.24 °C; in assay [4], 0.73 °C; in assay [5], -1.31 °C; in assay [6], -0.53 °C. In addition, the values for the ΔTm in assay [7] and in assay [8] were 0.21 °C and -1.39 °C, respectively.
As to `NC(=S)c1cccc(-c2cn(C3CCN(S(=O)(=O)C(F)(F)F)CC3)c3cc(CNC(=O)C4CNC4)ccc23)c1`, the ΔTm in assay [1] was 0.61 °C; in assay [2], -0.14 °C; in assay [3] it was 1.5 °C; in assay [4] it was -0.09 °C; in assay [5], -0.8 °C; in assay [6] it was 0.28 °C. For the same compound, the ΔTm is -1.57 °C in assay [7] and 0 °C in assay [8].
Turning to `CN1CC[C@@H](Oc2ccc(F)c(-c3nc4c(o3)C(=O)c3ccccc3C4=O)c2Cl)C1`, the ΔTm in assay [1] was 0.09 °C; in assay [2], 0.99 °C; in assay [3] it was 0.38 °C; in assay [4], -0.29 °C; in assay [5], -0.09 °C; in assay [6], 0.24 °C. Further, the values for the ΔTm in assay [7] and in assay [8] were -1.95 °C and -0.66 °C, respectively.
As to `CC(=O)N[C@@H](CC(=O)O)C(=O)N[C@@H](CC(N)=O)C(=O)N[C@@H](CC(C)C)C(=O)N[C@H](C=O)CC(=O)O`, the ΔTm in assay [1] was 0.21 °C; in assay [2], -3.48 °C; in assay [3], 0.27 °C; in assay [4], -0.23 °C; in assay [5] it was -0.99 °C; in assay [6], 0.1 °C. For the same compound, the ΔTm was -0.95 °C in assay [7] and 0.8 °C in assay [8].
As to `CNC(=O)O[C@H]1COc2ccc(N3CCN(C4COC4)CC3)cc2[C@@H]1NC(=O)c1ccc(F)cc1`, the ΔTm is 0.28 °C in assay [1]; -1.16 °C in assay [2]; -0.66 °C in assay [3]; 0.03 °C in assay [4]; -0.56 °C in assay [5]; -1.19 °C in assay [6]. In addition, the ΔTm in assay [7] is -1.61 °C; in assay [8], -0.51 °C.
For the compound `COc1cc2c(cc1OC)[C@H]1C[C@@H](OC(=O)[C@@H](N)C(C)C)[C@H](CC(C)C)CN1CC2`, the ΔTm was 0.26 °C in assay [1]; 1.87 °C in assay [2]; 0.58 °C in assay [3]; -0.31 °C in assay [4]; -0.94 °C in assay [5]; 0.3 °C in assay [6]. The values for the ΔTm in assay [7] and in assay [8] were -1.54 °C and 0.19 °C, respectively.
Turning to `O=C(c1ccc2c(ccn2-c2ccc(F)cc2)c1)N1CC(N2CCN(C(=O)c3nccs3)CC2)C1`, the ΔTm in assay [1] is 0.62 °C; in assay [2], -3.81 °C; in assay [3] it was -1.22 °C; in assay [4] it was -0.29 °C; in assay [5] it was -1.59 °C; in assay [6], 0 °C. In addition, the ΔTm was -3.69 °C in assay [7] and -0.34 °C in assay [8].
With `CC(C)C[C@@H](C=O)NC(=O)[C@@H](NS(=O)(=O)c1ccc(F)cc1)C(C)C`, the ΔTm is -0.01 °C in assay [1]; -1.83 °C in assay [2]; -0.11 °C in assay [3]; 0.22 °C in assay [4]; -0.13 °C in assay [5]; 0.01 °C in assay [6]. The ΔTm was -1.2 °C in assay [7] and -1.15 °C in assay [8].
For the compound `O=C1COc2c(cccc2[C@@H](O)CNCCN(C(=O)CCNCCc2ccc(Cl)c(Cl)c2)C2CCCCC2)N1`, the ΔTm was 0.38 °C in assay [1]; -1.19 °C in assay [2]; 0.73 °C in assay [3]; 0.16 °C in assay [4]; 0.42 °C in assay [5]; 0.56 °C in assay [6]. Also, the ΔTm in assay [7] is -1.62 °C; in assay [8], 1.39 °C.
On to `Cc1ccc(C(=O)Nc2ccc(S(=O)(=O)O)c3cc(S(=O)(=O)O)cc(S(=O)(=O)O)c23)cc1NC(=O)c1cccc(NC(=O)Nc2cccc(C(=O)Nc3cc(C(=O)Nc4ccc(S(=O)(=O)O)c5cc(S(=O)(=O)O)cc(S(=O)(=O)O)c45)ccc3C)c2)c1`, for which the ΔTm in assay [1] was 0.88 °C; in assay [2], -5.41 °C; in assay [3], -2.98 °C; in assay [4], -1.4 °C; in assay [5], -0.55 °C; in assay [6], -0.68 °C. Also, the values for the ΔTm in assay [7] and in assay [8] were 0 °C and -1.19 °C, respectively.
For the compound `CCOc1ccc(S(=O)(=O)Nc2ccc(Cl)cc2C#Cc2cnc(C(=O)O)cc2OC)c2ncccc12`, the ΔTm in assay [1] is 0.04 °C; in assay [2], -2.23 °C; in assay [3], -0.26 °C; in assay [4], -7.02 °C; in assay [5], -2.42 °C; in assay [6] it was -0.03 °C. Moreover, the thermal shift (ΔTm) in assay [7] was -2.9 °C; in assay [8] it was 0.7 °C.
